{"source": "PubChem BioAssay (NCATS)", "note": "Records with an inconclusive call do not appear. A call without a number means that no potency is given here. Activity calls are given as the source filed them. Calls come from the whole dose curve; as a rule, active = well fitted inhibition curve with a large enough effect; inconclusive = small, poorly fitted or top-dose-only effect; inactive = flat fitted curve, though single readings scatter. Potency is the fitted concentration of half-maximal effect."}
{"test": "Cytometry Cell-Based qHTS for Inhibitors of the mTORC1 Signaling Pathway in MEF cells (AID 2668)", "conditions": "mTORC1 pathway readout; series mostly up to 38.3 µM", "text": "NIH Molecular Libraries Probe Production Centers Network [MLPCN]\nNIH Chemical Genomics Center [NCGC]\nAssay Submitter (PI): Blenis, John; Hoffman, Greg; Harvard University\nNCGC Assay Overview: The mammalian target of rapamycin (mTOR) is an intracellular serine/threonine kinase Aberrant regulation of mTOR signaling plays a causative role in a number of human diseases, including cancer, benign tumors such as lymphangioleiomyomatosis (LAM) and Tuberous Sclerosis Complex (TSC), and metabolic diseases such as diabetes and obesity. This project aims to identify inhibitors of ribosomal protein S6 (rpS6) phosphorylation. The phosphorylation of rpS6 is a key event downstream of mTOR activation. The assay uses a phospho-specific antibody of phospho-rpS6 to detect inhibitors of mTOR activation. Mutations in the Tsc1 and Tsc2 genes are the underlying genetic lesions responsible for TSC, causing constitutive activation of the mTORC1 pathway and leading to profound effects on cell metabolism. Aberrant metabolism in cancer has recently received significant attention as a target to develop therapeutic agents in the treatment of cancer.1 As Tsc2-/- cells have lost the ability to respond to energy and growth factor deprivation, these cells are unable to properly down regulate cellular biosynthetic processes in response to metabolic stress, and are thus extremely sensitive to glucose deprivation-induced death.2 A central goal of this project is to explore the unique cell survival and metabolic properties of cells with Tsc1 or Tsc2 by screening for compounds that selectively target the Tsc2-/- MEFs by screening both Tsc2-/- and WT MEF cell lines. We hope to better understand these aspects of TSC physiology in order to exploit them for therapeutic benefit.\nNCGC Acumen Assay Protocol:\nFor quantitative high throughput analysis of mTORC1 signaling, we developed a cell-based assay for immuno-fluorescence based detection of rpS6 phosphorylation on the Acumen Explorer that will be used a platform for the primary small molecule screen. Mouse embryonic fibroblasts (MEFs) are cultured in 1536-well plates using DMEM + 10% FBS. Twenty-four hrs after plating, test compounds (solubilized in DMSO) are delivered and incubated with the cells for 24 hrs at 37 degree Celsius. Following the incubation, media with compound is aspirated and the cells are fixed in 4% paraformaldehyde (PFA) containing PBS + 0.2% TX-100. Next, PFA is aspirated, cells are washed two times with PBS plus 0.2% TX-100 and the cells are blocked for 1 hr at room temperature (blocking buffer: LiCOR Blocking Buffer plus 0.2% TX-100). This is followed by aspiration and staining with Alexa-488 conjugated-phospho-rpS6 Ser235/236 antibody for 2 hours at room temperature (Cell Signaling Technology # 4803, 1:50 dilution in blocking buffer). Cells are washed two times with PBS plus 0.2% TX-100, and stained with 10 uM propidium iodide (PI) for 20-25 minutes for cell number measurement (1:500 dilution of Hoescht staining is also added for IN Cell imaging). The plates are scanned on the Acumen Explorer laser scanning instrument (TTP Labtech) using the 488nm laser for simultaneous excitation of the Alexa-488 and PI. The fluorescence emission from the Alexa-488 conjugated rpS6 phospho-235/236 antibody staining is selected using a […] band pass filter. Fluorescence emission from the PI stain is selected using a 575-640 nm band pass filter. The normalized phospho-S6 staining is calculated as the ratio of the integrated Alexa 488 intensity divided by the integrated PI intensity for the single concentration rapamycin control (7.5 nM) and DMSO columns. […] Inhibition of the pathway is defined based on the normalized phospho-S6 intensity in rapamycin treated cells. […]"}
{"compound": "Oc1ccc(-c2nc(-c3ccc(F)cc3)c(-c3ccncc3)[nH]2)cc1", "Potency": "inactive"}
{"compound": "O=C(CCc1ccc(O)cc1)c1c(O)cc(O)cc1O", "Potency": "inactive"}
{"compound": "Oc1ccc2ccccc2c1SSc1c(O)ccc2ccccc12", "Potency": "inactive"}
{"compound": "O=Nc1c(-c2c(O)[nH]c3cc(Br)ccc23)[nH]c2ccccc12", "Potency": "5.21 µM (active)"}
{"compound": "Cc1c(OCC(F)(F)F)ccnc1CS(=O)c1nc2ccccc2[nH]1", "note": "(stereo not drawn)", "Potency": "inactive"}
{"compound": "OC(CN1CCN(c2cccc(Cl)c2)CC1)C(c1ccccc1)c1ccccc1", "note": "(stereo not drawn)", "Potency": "inactive"}
{"compound": "O=c1c(O)c(-c2ccc(O)cc2O)oc2cc(O)cc(O)c12", "Potency": "inactive"}
{"compound": "COc1cc2nc(N3CCN(C(=O)C4CCCO4)CC3)nc(N)c2cc1OC", "note": "(stereo not drawn)", "Potency": "inactive"}
{"compound": "O=C(O)c1cccnc1Nc1cccc(C(F)(F)F)c1", "Potency": "inactive"}
{"compound": "CN(C)CCCC1(c2ccc(F)cc2)OCc2cc(C#N)ccc21", "note": "(stereo not drawn)", "Potency": "inactive"}
{"compound": "COc1ccccc1N1CCN(CCN(C(=O)C2CCCCC2)c2ccccn2)CC1", "Potency": "inactive"}
{"compound": "O=c1ccc2ccc(O)c(O)c2o1", "Potency": "inactive"}
{"compound": "O=C(c1ccccc1)c1ccc2n1CCC2C(=O)O", "note": "(stereo not drawn)", "Potency": "inactive"}
{"compound": "O=c1cc(N2CCOCC2)oc2c(-c3ccccc3)cccc12", "Potency": "4.65 µM (active)"}
{"compound": "C[C@@H](N)C1CCC(C(=O)Nc2ccncc2)CC1", "note": "(stereo partly drawn)", "Potency": "inactive"}
{"compound": "NNc1nncc2ccccc12", "Potency": "inactive"}
{"compound": "NCCCCNCCCN", "Potency": "inactive"}
{"compound": "CC1(C)C(=O)N(CCN2CCC(C(=O)c3ccc(F)cc3)CC2)c2ccccc21", "Potency": "inactive"}
{"compound": "CCOC(=O)C(C)Oc1cccc2c(=O)n(CC(=O)Nc3ccc4c(c3)OCCO4)ccc12", "note": "(stereo not drawn)", "Potency": "inactive"}
{"compound": "O=C1c2c(O)cc(O)cc2OC(c2ccc(O)c(O)c2)C1O", "note": "(stereo not drawn)", "Potency": "inactive"}
{"compound": "Nc1nc(OCc2ccccc2)c2[nH]cnc2n1", "Potency": "inactive"}
{"compound": "CC1(C)NC(=O)N(c2ccc([N+](=O)[O-])c(C(F)(F)F)c2)C1=O", "Potency": "inactive"}
{"compound": "Cc1cc(O)c2c(c1)C(=O)c1cc(O)cc(O)c1C2=O", "Potency": "inactive"}
{"compound": "Cc1cccc(C#Cc2ccccc2)n1", "Potency": "inactive"}
{"compound": "CC(=O)N1CCN(c2ccc(OC[C@H]3CO[C@](Cn4ccnc4)(c4ccc(Cl)cc4Cl)O3)cc2)CC1", "Potency": "inactive"}
{"compound": "COc1ccc2cc([C@H](C)C(=O)O)ccc2c1", "Potency": "inactive"}
{"compound": "NC(=NCc1ccccc1)NC(=O)c1nc(Cl)c(N)nc1N", "Potency": "inactive"}
{"compound": "O=C1NC(=O)C(c2ccccc2[N+](=O)[O-])=C1Nc1ccc(O)c(Cl)c1", "Potency": "inactive"}
